Test results: PubChem BioAssay (NCI)
Compounds without any hit were thinned out: in the full panel of roughly 83,000, 20% have a hit.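 48-hour exposure, single concentration, 96-well plates; percent growth endpoint where 0 means no net growth. Active: below 10.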 A number with no mark means an inactive call. Calls of active or inactive are those of the source.

What was measured:
Test in all cases: NCI-60 one-dose screen, 48 h (100 = growth as untreated, 0 = no growth, -100 = all killed)
Settings in all cases: 10 µM unless noted
SK-MEL-2 melanoma = system: SK-MEL-2 melanoma
EKVX NSCLC = system: EKVX NSCLC
SN12C renal = system: SN12C renal
UO-31 renal = system: UO-31 renal
TK-10 renal = system: TK-10 renal
ACHN renal = system: ACHN renal
CAKI-1 renal = system: CAKI-1 renal
A498 renal = system: A498 renal
CCRF-CEM leukemia = system: CCRF-CEM leukemia
SR leukemia = system: SR leukemia
RPMI-8226 leukemia = system: RPMI-8226 leukemia
OVCAR-8 ovarian = system: OVCAR-8 ovarian
OVCAR-5 ovarian = system: OVCAR-5 ovarian
OVCAR-4 ovarian = system: OVCAR-4 ovarian
SK-OV-3 ovarian = system: SK-OV-3 ovarian
IGROV1 ovarian = system: IGROV1 ovarian
OVCAR-3 ovarian = system: OVCAR-3 ovarian
HS 578T breast = system: HS 578T breast
NCI/ADR-RES ovarian = system: NCI/ADR-RES ovarian
MOLT-4 leukemia = system: MOLT-4 leukemia

## CC(=O)[C@@H]1CC[C@]2(C(N)=O)CC[C@]3(C)[C@H](CC[C@@H]4[C@@]5(C)CCCNC(C)(C)[C@@H]5CC[C@]43C)[C@@H]12
SK-MEL-2 melanoma
  growth: 86.2%
EKVX NSCLC
  growth: 93.9%
SN12C renal
  growth: 86.5%
UO-31 renal
  growth: 76.5%
TK-10 renal
  growth: 120%
ACHN renal
  growth: 107%
CAKI-1 renal
  growth: 93.1%
A498 renal
  growth: 96.6%
CCRF-CEM leukemia
  growth: 88.3%
SR leukemia
  growth: 43.7%
RPMI-8226 leukemia
  growth: 61.7%
OVCAR-8 ovarian
  growth: 98%
OVCAR-5 ovarian
  growth: 91.5%
OVCAR-4 ovarian
  growth: 84.6%
SK-OV-3 ovarian
  growth: 108%
IGROV1 ovarian
  growth: 93.6%
OVCAR-3 ovarian
  growth: 89.3%
HS 578T breast
  growth: 84.4%
NCI/ADR-RES ovarian
  growth: 90.6%

## CC(=O)[C@H]1CCC/C=C/[C@@H]2C[C@H](O)C[C@H]2[C@H](O)/C=C/C(=O)O1
SK-MEL-2 melanoma
  growth: -14.3% (active)
EKVX NSCLC
  growth: 6.77% (active)
SN12C renal
  growth: 9.7% (active)
UO-31 renal
  growth: 1.16% (active)
TK-10 renal
  growth: 30.8%
ACHN renal
  growth: 5.56% (active)
CAKI-1 renal
  growth: -15.7% (active)
A498 renal
  growth: -42.8% (active)
CCRF-CEM leukemia
  growth: 9.09% (active)
MOLT-4 leukemia
  growth: -41.3% (active)
RPMI-8226 leukemia
  growth: 14.2%
OVCAR-8 ovarian
  growth: 11.3%
OVCAR-5 ovarian
  growth: 32.3%
OVCAR-4 ovarian
  growth: 18.9%
SK-OV-3 ovarian
  growth: 23.9%
IGROV1 ovarian
  growth: -5.3% (active)
OVCAR-3 ovarian
  growth: -31.1% (active)
HS 578T breast
  growth: 36.9%
NCI/ADR-RES ovarian
  growth: 3.11% (active)

## NS(=O)(=O)c1ccc(CCn2c(SCC(=O)c3ccc(Cl)cc3)nc3ccccc3c2=O)cc1
SK-MEL-2 melanoma
  growth: 107%
EKVX NSCLC
  growth: 98.9%
SN12C renal
  growth: 101%
UO-31 renal
  growth: 84.5%
TK-10 renal
  growth: 97.2%
ACHN renal
  growth: 99.9%
CAKI-1 renal
  growth: 89.7%
A498 renal
  growth: 99.2%
CCRF-CEM leukemia
  growth: 97.8%
MOLT-4 leukemia
  growth: 97.6%
SR leukemia
  growth: 100%
RPMI-8226 leukemia
  growth: 107%
OVCAR-8 ovarian
  growth: 107%
OVCAR-5 ovarian
  growth: 108%
SK-OV-3 ovarian
  growth: 107%
OVCAR-3 ovarian
  growth: 109%
HS 578T breast
  growth: 101%

## Cn1ccc2c1CC1CN(Cc3ccco3)C(=O)C1C2C(=O)O (stereo not drawn)
SK-MEL-2 melanoma
  growth: 99.2%
EKVX NSCLC
  growth: 91.1%
SN12C renal
  growth: 97.2%
UO-31 renal
  growth: 89.6%
TK-10 renal
  growth: 102%
ACHN renal
  growth: 105%
CAKI-1 renal
  growth: 94.1%
A498 renal
  growth: 98.3%
CCRF-CEM leukemia
  growth: 105%
MOLT-4 leukemia
  growth: 103%
SR leukemia
  growth: 107%
OVCAR-8 ovarian
  growth: 106%
OVCAR-5 ovarian
  growth: 95%
OVCAR-4 ovarian
  growth: 99.5%
SK-OV-3 ovarian
  growth: 109%
IGROV1 ovarian
  growth: 104%
OVCAR-3 ovarian
  growth: 103%
HS 578T breast
  growth: 98.7%

## O=C1Nc2ccccc2/C1=C\c1c(-c2ccccc2)nc2ccccn12
SK-MEL-2 melanoma
  growth: 52.5%
EKVX NSCLC
  growth: 53.1%
SN12C renal
  growth: 46.1%
UO-31 renal
  growth: 48.2%
TK-10 renal
  growth: 84.4%
ACHN renal
  growth: 40.9%
CAKI-1 renal
  growth: 39.2%
A498 renal
  growth: 28.6%
CCRF-CEM leukemia
  growth: 37.9%
MOLT-4 leukemia
  growth: 9.8% (active)
RPMI-8226 leukemia
  growth: 66%
OVCAR-8 ovarian
  growth: 68.9%
OVCAR-5 ovarian
  growth: 68.2%
OVCAR-4 ovarian
  growth: 78.8%
SK-OV-3 ovarian
  growth: 30.5%
IGROV1 ovarian
  growth: 46.3%
OVCAR-3 ovarian
  growth: 11.9%
HS 578T breast
  growth: 69.5%
NCI/ADR-RES ovarian
  growth: -11.1% (active)

## Cc1cccc(-c2cn3ccnc3c(-c3ccc4ncn(Cc5ccccc5)c4c3)n2)c1
SK-MEL-2 melanoma
  growth: 93.7%
EKVX NSCLC
  growth: 77.7%
SN12C renal
  growth: 95.3%
UO-31 renal
  growth: 58.3%
TK-10 renal
  growth: 110%
ACHN renal
  growth: 87.6%
CAKI-1 renal
  growth: 75.2%
A498 renal
  growth: 77.9%
CCRF-CEM leukemia
  growth: 78.9%
SR leukemia
  growth: 89%
RPMI-8226 leukemia
  growth: 62.5%
OVCAR-8 ovarian
  growth: 88.5%
OVCAR-5 ovarian
  growth: 93.4%
OVCAR-4 ovarian
  growth: 80.7%
SK-OV-3 ovarian
  growth: 102%
IGROV1 ovarian
  growth: 90.5%
OVCAR-3 ovarian
  growth: 86%
HS 578T breast
  growth: 91.5%
NCI/ADR-RES ovarian
  growth: 87.9%

## O=C1Nc2ccccc2/C1=C\c1c(-c2ccc(F)cc2)nc2ccccn12
SK-MEL-2 melanoma
  growth: 75.5%
EKVX NSCLC
  growth: 45.6%
SN12C renal
  growth: 82.5%
UO-31 renal
  growth: 41%
TK-10 renal
  growth: 109%
ACHN renal
  growth: 54.9%
CAKI-1 renal
  growth: 44.3%
A498 renal
  growth: 70.8%
CCRF-CEM leukemia
  growth: 67.9%
MOLT-4 leukemia
  growth: 57%
RPMI-8226 leukemia
  growth: 94.8%
OVCAR-8 ovarian
  growth: 86.8%
OVCAR-5 ovarian
  growth: 77.5%
OVCAR-4 ovarian
  growth: 83.9%
SK-OV-3 ovarian
  growth: 62.7%
IGROV1 ovarian
  growth: 57.1%
OVCAR-3 ovarian
  growth: 62.1%
HS 578T breast
  growth: 91.5%
NCI/ADR-RES ovarian
  growth: 35.4%

## CC(=O)O[C@@H]1C2CCC3C(CC[C@@]4(C)C3CC[C@@H]4C(C)N(C)C)[C@@]2(C)CC[C@@H]1NC(=O)C=C(C)C (stereo partly drawn)
SK-MEL-2 melanoma
  growth: 31.9%
EKVX NSCLC
  growth: 30.8%
SN12C renal
  growth: 32.7%
UO-31 renal
  growth: 6.19% (active)
TK-10 renal
  growth: 47.2%
ACHN renal
  growth: 25.4%
CAKI-1 renal
  growth: -6.25% (active)
A498 renal
  growth: 60.6%
CCRF-CEM leukemia
  growth: -12% (active)
MOLT-4 leukemia
  growth: -50.6% (active)
SR leukemia
  growth: -34.5% (active)
OVCAR-8 ovarian
  growth: 44.3%
OVCAR-5 ovarian
  growth: 83.8%
OVCAR-4 ovarian
  growth: -19.5% (active)
SK-OV-3 ovarian
  growth: 65.4%
OVCAR-3 ovarian
  growth: 0.951% (active)
HS 578T breast
  growth: 16%
NCI/ADR-RES ovarian
  growth: 37.6%
